# Data as given in the supplement of paper PMC7156485.
# Where “and” joins values, the source holds several entries; their conditions need not be identical. Identical values can stand only once. Values without a mark were called inactive.
# Test system: HCC1569
# Experiment: H1.0 immunofluorescence intensity relative to DMSO (% of DMSO); higher = stronger H1.0 induction, active = 140 or more
# Conditions: concentration: 10 µM; 24 h
# Procedure, shortened: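 HCC1569 and TDF cells (800 per well, 384-well plates, RPMI with 10% FBS) were treated with compounds at 10 µM for 24 h at 37 °C, in triplicate. Cells were fixed in 3.7% formaldehyde and stained with a rabbit anti-H1.0 antibody, an AlexaFluor 647 secondary and DAPI; six fields per well were imaged at ×10. H1.0 nuclear intensity or cell number is expressed as percent of the plate DMSO control, taking the median of replicates. HCC1569 values were smoothed for positional effects.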
# 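Also: TDF is a line of transformed human dermal fibroblasts of mesenchymal origin.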
row,SMILES,H1.0 immunofluorescence intensity
1,Cc1nc(-c2ccc(-c3ccc(C(=O)N4CCc5cc6c(cc54)C4(CCN(C)CC4)CO6)cc3)c(C)c2)no1.Cl,150 (active)
2,CC1OC(=O)C(C(C)C)NC(=O)C(C(C)C)OC(=O)C(C(C)C)NC(=O)C(C)OC(=O)C(C(C)C)NC(=O)C(C(C)C)OC(=O)C(C(C)C)NC(=O)C(C)OC(=O)C(C(C)C)NC(=O)C(C(C)C)OC(=O)C(C(C)C)NC1=O (centres undefined) [Valinomycin],174 (active)
3,COc1ccc(C(=O)OC2CC3CCC(C2)N3C)cc1OC (centres undefined) [Convolvamine],90
4,C1CCc2nnnn2CC1 [Pentylenetetrazole],98.1
5,CC(=CC=CC(C)C(=O)O)C1CNC(C(=O)O)C1CC(=O)O (centres undefined) [Domoic acid],86.3
6,CNCC(O)c1ccc(O)cc1 (racemic),103
7,CP(=O)(O)CCCN.Cl,107
8,CCCCCC=CC=CC(CCCCCCCC(=O)O)OO (centres undefined),94.9
9,COC(C)C(O)(C(=O)OCC1=CCN2CCC(O)C12)C(C)C (centres undefined) [Heliotrine],90.6
10,COCC1OC(=O)c2coc3c2C1(C)C1=C(C3=O)C2CCC(=O)C2(C)CC1OC(C)=O (centres undefined) [Wortmannin from Penicillium funiculosum],153 (active)
11,CCCN1CCCC2Cc3nc(N)ncc3CC21.Cl.Cl (centres undefined) [Quinelorane dihydrochloride],106
12,Br.CCCN(CCC)C1CCc2ccc(O)cc2C1 (stereo not drawn) [R-(+)-7-Hydroxy-DPAT hydrobromide],101
13,CCCN1CCCC2Cc3[nH]ncc3CC21 (racemic),106
14,COc1cc(=O)oc(C=CC=CC=CC(C)=CC2(C)OC(C)C(C)(O)C2O)c1C (centres undefined) [Citreoviridin],77.4
15,COC1CC(CC2CCC(C)C(C(C)C(=O)[O-])O2)OC2(OC(C)(C3CCC(C)(C4OC(C5OC(O)(CO)C(C)CC5C)CC4C)O3)CC2C)C1C.[Na+] (centres undefined) [Nigericin],183 (active)
16,CC1CCC2N(C1)CC1C3CC4C(CC(=O)C5CC(O)CCC54C)C3CCC1C2(C)O (centres undefined) [Imperialine],92.1
17,CCCN(CCC)C(=O)Cc1c(-c2ccc(Cl)cc2)nc2c(Cl)cc(Cl)cn12,100
18,CC(O)=C(C#N)C(=O)Nc1cc(Br)ccc1Br,111 and 98.6
19,COc1ccc2c(c1O)-c1cccc3c1C(C2)N(C)CC3.Cl (stereo not drawn) [R(-)-Apocodeine hydrochloride],87.5
20,NC(=O)c1cc(N2CC2)c([N+](=O)[O-])cc1[N+](=O)[O-],91.7

row,SMILES,H1.0 immunofluorescence intensity
1,CCCCCCC(C)(C)c1ccc(C2CC(O)CCC2CCCO)c(O)c1 (centres undefined),93
2,C=C1C(C)C2C(Cc3ccccc3)NC(=O)C23C(OC(C)=O)C=CC(C)(O)C(=O)C(C)CC=CC3C1O (centres undefined) [Cytochalasin D],204 (active)
3,Br.COC1CC=C2CCN3CCC4=C(CC(=O)OC4)C23C1 (stereo not drawn) [Dihydro-beta-erythroidine hydrobromide],93.8
4,COc1cc2c(cc1O)CC1c3c(cc(O)c(OC)c3-2)CCN1C (centres undefined) [Boldine],99.9
5,COc1ccc2c(c[n+](C)c3c4cc5c(cc4ccc23)OCO5)c1OC.[Cl-] [Chelerythrine Chloride],123
6,CC(Cc1ccc(OCC(=O)[O-])cc1)NCC(O)c1cccc(Cl)c1.[Na+] (centres undefined),88.6
7,C[Se]CC(N)C(=O)O.Cl (centres undefined) [Se-(methyl)selenocysteine hydrochloride],98.1
8,CN1CCc2cccc(Cl)c2CC1.Cl,86.7
9,CN1CC(C(=O)NC2(C)OC3(O)C4CCCN4C(=O)C(Cc4ccccc4)N3C2=O)CC2c3cccc4[nH]cc(c34)CC21.CS(=O)(=O)O (centres undefined) [Dihydroergotamine mesylate],105
10,CC[N+](CC)(CC)CC.[Cl-] [Tetraethylammonium chloride],108
11,O=C([O-])Cc1ccccc1.[Na+] [Sodium Phenylacetate],100
12,CC(C)N(CCC(C(N)=O)(c1ccccc1)c1ccccn1)C(C)C.O=P(O)(O)O (centres undefined) [Disopyramide phosphate],94.1
13,CC1(C)CCCC(C)(C)N1[O],99.1
14,C[N+](C)(C)CC(=O)O.[Cl-] [Betaine hydrochloride],82.7
15,COC1C(O)C(C)OC(OC2C(Oc3cccc4c(O)c5c(=O)oc6ccc(C)c7c(=O)oc(c34)c5c67)OC(C)C(O)C2O)C1O (centres undefined) [Chartreusin],108
16,Cl.NCC(O)c1ccc(O)cc1 (racemic),93.1
17,NC(CCCCCP(=O)(O)O)C(=O)O (stereo not drawn) [D(-)-2-Amino-7-phosphonoheptanoic acid],99.2
18,CNC(=O)OCC[N+](C)(C)C.[Cl-] [Methylcarbamylcholine chloride],95.8
19,Cl.Clc1cc(I)cc(Cl)c1NC1=NCCN1 [p-Iodoclonidine hydrochloride],85.2
